PubChem BioAssay (NCATS)
Inconclusive results are not listed. The source made the active and inactive calls. Calls come from the whole dose curve; as a rule, active = well fitted inhibition curve with a large enough effect; inconclusive = small, poorly fitted or top-dose-only effect; inactive = flat fitted curve, though single readings scatter.

What was measured:
Test in all cases: qHTS profiling for inhibitors of Plasmodium falciparum proliferation (AID 504749); note: nearly all actives have a fitted effect of over 60% in size
Conditions in all cases: P. falciparum in erythrocytes, SYBR Green DNA, 72 h; series mostly up to 28.7 µM
CP238 = system: CP238
How it was run: (§1)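 P. falciparum-infected erythrocytes (0.3% parasitemia, 2.5% hematocrit) incubated with compound 72 h at 37 C, 5% CO2. Parasite DNA detected by SYBR Green after lysis, overnight at room temperature; normalised to 0.29 uM artemisinin and DMSO.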

CP247 = system: CP247
How it was run: as §1

CP250 = system: CP250
How it was run: as §1

CP252 = system: CP252
How it was run: as §1

CP256 = system: CP256
How it was run: as §1

CP260 = system: CP260
How it was run: as §1

CP262 = system: CP262
How it was run: as §1

CP265 = system: CP265
How it was run: as §1

CP266 = system: CP266
How it was run: as §1

CP268 = system: CP268
How it was run: as §1

CP269 = system: CP269
How it was run: as §1

CP286 = system: CP286
How it was run: as §1

CP291 = system: CP291
How it was run: as §1

CP297 = system: CP297
How it was run: as §1

CP305 = system: CP305
How it was run: as §1

CP315 = system: CP315
How it was run: as §1

CP325 = system: CP325
How it was run: as §1

CP329 = system: CP329
How it was run: as §1

CP335 = system: CP335
How it was run: as §1

DFO2036 = system: DFO2036
How it was run: as §1

Measured: outcome

CCOC(=O)C(CCc1ccccc1)NC(C)C(=O)N1Cc2ccccc2CC1C(=O)O (stereo not given)
inactive: all assays above

CCc1cccc2c3c([nH]c12)[C@@](CC)(CC(=O)O)OCC3
inactive: all assays above
